Only some compounds are listed: those with a hit (about 11% of all), similar ones and a draw of the others.
Pf growth 48h: P. falciparum growth inhibition at 48 hours (one generation); P. falciparum luciferase growth in erythrocytes, 48 h; Potency, µM (series often up to 28.7 µM), for inactives: at the highest dose activity change, negative = inhibition, actives largely listed as inhibitors; 310,000 compounds, 5.9% hits; AID 504832
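First compound was added to culture medium, then infected red cells at 0.1% parasitemia and 2% hematocrit (final). After incubation at 37 C under 5% CO2, luciferase detection reagent was dispensed and light output recorded.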
HCV inh: inhibitors of hepatitis C virus infection; Huh7.5.1 HCVcc-Cre infection, luciferase reporter, 44 h; Potency, µM (highest dose often 41.8 µM), for the others: at the highest dose activity change, negative = inhibition, most hits filed as inhibitors; 340,000 compounds, 3.4% hits
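Infectious HCV cell culture screen: compound-treated cells (1,000/well, pre-plated 4 h) are infected with HCVcc-Cre at roughly 0.5 moi and grown 44 h. Infection is quantified by luciferase signal after 15 min substrate incubation at room temperature.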
AmpC inh no detg: AmpC beta-lactamase inhibition without detergent; AmpC nitrocefin hydrolysis, absorbance 480 nm, 0.0001% Triton; AID 485341; Potency, µM (series often up to 57.1 µM), inactives show top-dose activity change, negative = inhibition, hits mostly inhibitors; P00811; 330,000 compounds, 0.52% hits;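 further: plate controls were no compound for no effect and no enzyme for full effect; nearly all actives have a fitted effect of over 20% in size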
Target sequence (P00811 whole entry, looked up): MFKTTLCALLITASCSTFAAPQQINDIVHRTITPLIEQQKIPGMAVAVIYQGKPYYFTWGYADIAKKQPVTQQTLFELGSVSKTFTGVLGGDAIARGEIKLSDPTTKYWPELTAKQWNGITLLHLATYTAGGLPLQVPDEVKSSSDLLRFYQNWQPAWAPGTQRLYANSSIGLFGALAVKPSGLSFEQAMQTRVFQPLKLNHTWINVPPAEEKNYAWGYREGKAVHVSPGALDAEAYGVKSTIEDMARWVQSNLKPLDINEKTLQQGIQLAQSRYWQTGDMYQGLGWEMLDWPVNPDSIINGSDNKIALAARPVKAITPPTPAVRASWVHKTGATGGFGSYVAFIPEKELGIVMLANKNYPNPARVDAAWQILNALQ
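AmpC (5.3 nM in the dispensed reagent) in 20 mM phosphate pH 7.0 with 0.01% (detergent screen) or 0.0001% Triton X-100 was preincubated with compounds for 15 min at room temperature. Nitrocefin was then added from an 800 uM solution, and hydrolysis was followed at 480 nm.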
Pf growth 96h: inhibits malaria parasite growth, 96 h | P. falciparum luciferase reporter growth, 96 h | Potency, µM (series often up to 28.7 µM), for the others: at the highest dose activity change, negative = inhibition, most hits filed as inhibitors | 320,000 compounds, 6.9% hits | AID 504834
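Delayed-death screen, second-generation endpoint: infected erythrocytes, 2% hematocrit, 0.05% parasitemia final; 96 hours at 37 C, 5% CO2; luciferase detection reagent; luminescence decrease equals reduced growth.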
AmpC detergent: blocks E. coli AmpC beta-lactamase in detergent assay; AmpC hydrolysis of nitrocefin, absorbance 480 nm, 0.01% Triton; P00811; 370,000 compounds, 0.041% hits; Potency, µM (top dose mostly 114 µM), for the others: at the highest dose activity change, negative = inhibition, actives largely listed as inhibitors; AID 485294;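 further: 0% = no-compound wells and -100% = no-enzyme wells; nearly all actives have a fitted effect of over 25% in size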
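20 mM phosphate pH 7.0 + 0.01% (detergent screen) or 0.0001% Triton X-100; 5.3 nM AmpC reagent; cpd preinc 15 min RT; nitrocefin (800 uM stock) to start; A480 q20 s × 4 min; Activity was normalised to no-enzyme and no-compound control wells.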
AMA1 RON2 block: AMA1-RON2 (P. falciparum) interaction inhibition; AlphaScreen AMA1-biotinylated RON2 peptide binding; Potency, µM (series often up to 58.2 µM), for the others: top-dose activity change, negative = inhibition, hits mostly inhibitors; 360,000 compounds, 0.2% hits; AID 720542;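 further: 0% = vehicle wells and -100% = peptide control; nearly all actives have a fitted effect of over 45% in size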
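AMA1 (3D7) with his tag at 25 nM final met compounds first, then biotinylated RON2 peptide at 25 nM; detection used donor plus acceptor beads, 10 µg/mL apiece, read by AlphaScreen after 30 min at room temperature.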
An asterisk follows results filed as active; ? = inconclusive; . = no result given; ! = repeats disagree; [ ] = another dose, or the depositor's remark. The call rests on the fitted dose curve; in most records, active means well fitted curve in the direction sought with a large enough effect; inconclusive means small, poorly fitted or top-dose-only effect, or another doubt; inactive means no such curve, though single readings can be large; an effect the other way counts as inactive or inconclusive. Unless noted, on the % scale 0 is the no-effect control and ±100 the full control effect; potency means the concentration at half of the fitted maximal effect.

SMILES	Pf growth 48h	HCV inh	AmpC inh no detg	Pf growth 96h	AmpC detergent	AMA1 RON2 block
CCN(CC)c1ccc(/C=C/c2ccc3ccc(OC)cc3[n+]2CC)cc1	1.9µM*	2.2µM*	19%	-4%	-6%	?
Cc1ccc(OCC(=O)NCC(=O)OCc2cc(=O)n3nc(C(C)C)sc3n2)cc1	.	.	.	.	-9%	.
CCOc1cc(CNc2ccc(OC)cc2)cc(Br)c1OCC(=O)NC(C)(C)C	?	-23%	34%	9.3µM*	2%	?
CCCCCC(O)(c1ccc(OC)cc1)C(CN1CCOCC1)c1ccccc1 (centres undefined)	1.7µM*	?	222%	8%	2%	-12%
Cc1cc(C)nc(N2CCCC(C(=O)NCc3cccs3)C2)n1 (centres undefined)	5%	-4%	-7%	?	?	-2%
COc1ccc(N2CCC(CNC(=S)Nc3cccc(OC)c3)C2)cc1 (centres undefined)	?	-6%	-29%	-3%	-13%	.
COc1ccccc1Nc1nc(-c2cccc([N+](=O)[O-])c2)cs1	70%	?	-51%	-10%	0%	-29%
CC(=O)c1ccc(S(=O)(=O)N2CCN(C(=O)c3ccc(-n4nc(C)c(Cl)c4C)cc3)CC2)cc1	?	6.3µM*	6%	13µM*	-9%	15%
N=c1n(N)c2ccccc2n1CC(=O)c1ccc(Br)cc1	73%	13µM*	-21%	76%	-10%	5%
O=S(=O)(c1ccc(Br)cc1)N1CCN(c2ccccc2)CC1	10µM*	7%	-27%	-17%	-5%	-4%
CCN1C(=O)[C@H]2[C@@H](c3ccc(C)cc3)N3C(=O)N(c4cccc(Cl)c4)C(=O)[C@@]3(CC(C)C)[C@H]2C1=O	?	-17%	141%	8.3µM*	?	0%
O=C(Nc1ccc2nc(SCC(=O)N3CCCc4ccccc43)sc2c1)c1cccc(Cl)c1	.	.	.	.	1%	.
COc1cccc(OC)c1C(=O)NC(=S)Nc1ccc2c(c1)OCCO2	4.1µM*	-8%	-18%	?	-1%	28%
Cc1[nH][nH]c(=O)c1C(c1ccccc1[N+](=O)[O-])C(C#N)C#N (centres undefined)	-5%	6%	-24%	13µM*	-5%	9%
CC(C)Cn1c(N)c(C(=O)COC(=O)c2ccccc2Cl)c(=O)n(C)c1=O	-15%	?	-25%[11.4 µM]	?	-10%	-2%
COC(=O)C1=C(C(=O)OC)[C@]2([C@@H]3CCCCN[C@@H](Cc4ccccc4)C(=O)N3Cc3ccccc3)C=C[C@H]1O2	.	7.9µM*	.	.	.	-8%
C/C=C/c1ccc(OCC(=O)OCc2csc(CC(=O)Nc3ccccc3C)n2)c(OC)c1	-13%	.	-1%	-5%	1%	14%
O=[N+]([O-])c1cc(-c2nc(-c3cccnc3)no2)ccc1NCc1ccccc1	.	.	.	.	-5%	.
CCc1ccc(-n2c(=O)c3cccnc3n2CC(=O)N(CC)c2cccc(C)c2)cc1	.	.	.	.	11%	.
CC1=NN(c2ccccc2)C(=O)/C1=C\C=C\c1ccccc1	?	?	-15%	12µM*	-1%	6.3µM*
CCOC(=O)C1CCCCN1Cc1ccc(C(F)(F)F)cc1 (centres undefined)	.	?	0%	9.3µM*	-12%	0%
Cc1ccc(CSCc2nc3ccccc3[nH]2)cc1	10%	?	-32%	?	-12%	-16%
CCOc1ccc(CNC(=O)c2ccccc2NC(=O)c2nsc3ccccc23)cc1	.	.	.	.	19%	.
CC(C)c1ccc(NC(=O)c2ccc(F)c(S(=O)(=O)N3CCc4ccccc4C3)c2)cc1	.	.	.	.	8%	.
Clc1ccc(-c2ccc(/C=N/Nc3cc(N4CCOCC4)nc(N4CCOCC4)n3)o2)cc1	9.3µM*	?	-13%	-2%	2%	-8%
SMILES	Pf growth 48h	HCV inh	AmpC inh no detg	Pf growth 96h	AmpC detergent	AMA1 RON2 block
Cc1nn2c(Nc3ccc(F)cc3)c3c(nc2c1-c1ccccc1)CCC3	?	20%	-12%	?	2%	21%
CCCCOc1ccc(C(=O)N2CCN(CCc3ccccn3)CC2)cc1	.	.	.	.	0%	.
CCCCNC1C(CC)C(CCC)C(C#N)(C#N)C1(C#N)C#N (centres undefined)	12µM*	13µM*	?	?	-6%	4%
COc1ccccc1CNC(=O)CCn1c(=O)[nH]c2ccsc2c1=O	1µM*	-2%	-2%	?	-11%	6%
O=C(NCCc1ccccc1)c1c[nH]c2c(F)cccc2c1=O	26%	-11%	-2%	-2%	?	14%
Cc1cccc2sc(N(CCN(C)C)C(=O)C3CCN(S(=O)(=O)c4cccs4)CC3)nc12	12µM*	?	-8%	?	-12%	-3%
Cc1cc(C)c(NC(=O)C2CCN(c3cnccn3)CC2)c(C)c1	6%	13%	-5%	13µM*	-5%	11%
Cc1cc(C)cc(NC(=O)c2cc(CN3CCCC3)on2)c1	.	.	.	.	-2%	.
COc1cccc(Sc2nc(-c3ccccc3)ncc2S(C)(=O)=O)c1	.	-26%	-1%	9.3µM*	-18%	-4%
COc1ccc(S(=O)(=O)N2CCC(C(=O)NCC3CC3)CC2)cc1	10µM*	-10%	3%	3%	0%	-6%
CCN1CC=C2C(C#N)=C(N)C(C#N)(C#N)C(c3cc(Cl)ccc3Cl)C2C1 (centres undefined)	8.3µM*	?	-13%	0%	?	0%
CCOC(=O)c1cccc(NC(=O)CC2C(=O)N(c3ccc(OC)cc3)C(=O)N2C2CCCC2)c1 (centres undefined)	.	.	.	.	1%	.
CCOc1ccc(CN(C)C(=O)CN2C(=O)NC3(CCCc4ccccc43)C2=O)cc1 (centres undefined)	?	?	73%	1.2µM*	-4%	14%
COc1ccccc1CNC(=O)C(Cc1ccccc1)NS(=O)(=O)c1ccc2c(c1)CCN2C(C)=O (centres undefined)	.	.	.	.	2%	.
O=C(Nc1ccc(F)c(F)c1)c1ccc(=O)n(Cc2ccc(F)cc2)c1	.	.	.	.	1%	.

From PubChem BioAssay
